Source: PubChem BioAssay (NCI)
About 79,000 compounds went through this panel and 15% of them were active in at least one assay; those are over-represented in the sample as a whole. A number with no mark means an inactive call. The source made the active and inactive calls. Rule as the data show it: active = growth inhibition above about 70%; inactive = the rest.

Key:
[1] = NCI Yeast Anticancer Drug Screen. Data for the rad50 strain (AID 155);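 also: 0% = growth of vehicle-only cultures of the same strain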; conditions: S. cerevisiae rad50 strain growth inhibition; at 50.0 µM; active compounds read high
Summary of the method: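 DNA repair mutant yeast, compound exposure, growth read-out; inhibition is taken relative to vehicle.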

[2] = NCI Yeast Anticancer Drug Screen. Data for the mec2-1 strain (AID 157); conditions: S. cerevisiae mec2-1 strain, at 50.0 µM, active compounds read high
Summary of the method: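 Compounds were applied to mec2-1 yeast cells. Their growth was then compared with that of vehicle-treated cultures to give growth inhibition.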

[3] = NCI Yeast Anticancer Drug Screen. Data for the sgs1 mgt1 strain (AID 161);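 also: 0% = growth of cultures given vehicle only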; conditions: S. cerevisiae sgs1 mgt1 strain, at 50.0 µM, active compounds read high
Summary of the method: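 Growth of a repair-deficient yeast mutant was monitored after compound treatment and expressed as inhibition relative to vehicle-treated cultures.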

[4] = NCI Yeast Anticancer Drug Screen. Data for the cln2 rad14 strain (AID 165);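 also: 0% = growth equal to vehicle treated cultures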; conditions: S. cerevisiae cln2 rad14 strain, at 50.0 µM, active compounds read high
Summary of the method: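 Strain: cln2 rad14 yeast, altered in cell cycle control and DNA damage repair. Read-out: growth inhibition vs vehicle.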

[5] = NCI Yeast Anticancer Drug Screen. Data for the bub3 strain (AID 167); conditions: S. cerevisiae bub3 mutant strain, at 50.0 µM, active compounds read high
Summary of the method: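 In this screen, a yeast mutant lacking normal mitotic checkpoint function is challenged with compound. Relative growth versus vehicle gives the inhibition value.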

[6] = NCI Yeast Anticancer Drug Screen. Data for the mlh1 rad18 strain (AID 175); conditions: S. cerevisiae mlh1 rad18 strain growth inhibition; at 50.0 µM; active compounds read high
Summary of the method: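 A repair-deficient yeast strain is exposed to test compound, and growth is scored relative to vehicle-treated controls.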

Compound	growth inhibition [1]	growth inhibition [2]	growth inhibition [3]	growth inhibition [4]	growth inhibition [5]	growth inhibition [6]
O=S(=O)(O)O.[In]	22.2%	41.6%	39.1%	10.1%	26.5%	15.1%
c1cc(C2N3CCCN2CC3)ccn1 (configuration not stated)	10%	-27.7%	-34%	-19.9%	-2.35%	-15.2%
CC(C)c1cc(C(C)C)c(S(=O)(=O)N=[N+]=[N-])c(C(C)C)c1	12.6%	-0.8%	-31.4%	-8.3%	-16.9%	-7.95%
Cc1cccnc1NN=O	-8.25%	-23.9%	-23.8%	10%	-20.2%	13.6%
C[CH2][Sn](/[CH]=C\CO)([CH2]C)[CH2]C	63%	77.8% (active)	85.2% (active)	43.8%	93.6% (active)	94.6% (active)
Cc1ccc(C(=O)CN)cc1	10.4%	0.05%	-1.35%	4%	3.45%	-9.5%
COC1C(O)CC(OC2CC(Oc3cc4cc5c(c(O)c4c(O)c3C)C(=O)[C@@H](OC3CC(OC4CC(OC6CC(C)(O)C(OC(C)=O)C(C)O6)C(O)C(C)O4)C(O)C(C)O3)[C@H]([C@H](OC)C(=O)[C@@H](O)[C@@H](C)O)C5)OC(C)C2OC(C)=O)OC1C (some centres not stated)	12.7%	24.9%	8.15%	60.2%	7.1%	29.2%
O=C(NC1CCCCC1)C(Cl)(Cl)Cl	-3.1%	-18.3%	-1.85%	-52%	-4.75%	-5.2%
NC(N)=NN(N=O)C1CCCCC1	4.35%	5.05%	-7.85%	-34.8%	-10.5%	5.8%
COc1ccc(C2=CCN(c3ccc(C)cc3)P(=O)(N(CCCl)CCCl)O2)cc1 (configuration not stated)	46.8%	74% (active)	68.9%	81.1% (active)	90.8% (active)	77.4% (active)
[CH3][Sb]1([CH3])([I])[CH2]CC[CH2]1	-6.55%	-5.35%	-5.75%	-11.1%	27.2%	33.9%
COP(=S)(c1ccccc1)N(C)C(=O)Oc1cccc(C(C)C)c1 (configuration not stated)	21.2%	30.7%	34.2%	25.8%	43.8%	45.7%
Cc1ccc2cc3c(ccc4ccccc43)c3c2c1CC3	-9.05%	-23.9%	-2.75%	-3.4%	13.3%	1.85%
O=c1[nH]c(=O)[nH]c(=O)[nH]1	25.6%	-16.1%	-12.9%	-42.8%	1.1%	27.6%
CC(=O)C(Sc1ccccc1[N+](=O)[O-])C(C)=O.[Co]	33.2%	9.5%	4.75%	-1.3%	6.45%	15.8%
c1cc2c(cc1NC1=NCCO1)OCO2	-23.2%	-18.8%	-3.65%	0.7%	-13.8%	-25.2%
N#CCCO	-7.35%	5.05%	0.55%	-6.9%	-3.7%	-6.2%
C/C=C(/C)C(=O)O[C@H]1CCN2CC=C(COC(=O)[C@@](O)([C@H](C)OC)C(C)(C)O)[C@H]12	-17%	-15.8%	3.65%	11.6%	7.55%	-44.2%
CCCc1ccc(CCN)cc1	-8.55%	-9%	-15.1%	-9.45%	-2.3%	-23.2%
CCC1(CCC(C)C)C(=O)NC(=O)N(C)C1=O (configuration not stated)	-6.05%	-1.2%	-1.75%	-19.4%	-11.3%	-4.05%
Nc1ccc(C(=O)O)c([As](O)O)c1	-6.95%	8.55%	-1%	4.35%	-4.3%	0.65%

Compound	growth inhibition [1]	growth inhibition [2]	growth inhibition [3]	growth inhibition [4]	growth inhibition [5]	growth inhibition [6]
CCCCCCCCCCC(C(=O)c1ccccc1)N1CCOCC1 (configuration not stated)	-14.7%	-2.95%	10.9%	-8.3%	3.85%	-8.4%
COc1cc(N(CCCl)CCCl)c(OC)cc1C=Nc1cccc(Cl)c1	31.4%	10.3%	44.4%	10.6%	24.6%	34.2%
O=C(O)C(F)(F)C(F)(Cl)C(F)(F)C(F)(Cl)C(F)(F)Cl (configuration not stated) (tested in a mixture with another compound)	-7.65%	-12.8%	-12.7%	-28.2%	1.1%	-6.2%
CCC[CH2][Sn]([CH2]CCC)([CH2]CCC)[CH2]CCNCCCN(C)C	99.3% (active)	99.7% (active)	99.5% (active)	99% (active)	98.8% (active)	99.2% (active)
COC(=O)/C=C/c1ccc(Cl)cc1	-7%	-1.8%	0.5%	-36.5%	-10.2%	-7.4%
C=C1[C@@H](C)[C@H]2[C@H](Cc3ccccc3)NC(=O)[C@]23OC(=O)/C=C/[C@H](O)CCC[C@@H](C)C/C=C/[C@H]3[C@@H]1O	53.4%	25.8%	24.6%	39%	58.8%	58.5%
O=NNc1cccnc1	-1.05%	-17.1%	-2.35%	4.45%	-4.8%	-38%
CCOP1(=O)C=C(C)C(Cl)=C(C)C1 (configuration not stated)	26.9%	8.35%	11%	-14.3%	3.05%	20.9%
CCP(=S)(CC)P(=S)(CC)CC	-1.35%	-21.4%	-14.6%	-9.2%	-11.8%	7.45%
CCOP(=O)(CC(=O)C1CC1)OCC	-28.8%	-20.5%	-26.2%	-21.9%	-20.9%	-43.1%
c1ccc2c3c(ccc2c1)NC1CCCN1C3 (configuration not stated)	21.8%	6.65%	-0.85%	-38.8%	-8.6%	12.2%
CC(=O)Nc1cc([As](C)(=O)O)ccc1O	-10.3%	1.75%	1.95%	-41.5%	-9.65%	-1.85%
Fc1ccccc1N=C=S	4.55%	-12%	5.65%	18.1%	14.6%	2.75%
O=C(CI)NCCNC(=O)CI	11.1%	16.2%	21.4%	20.6%	10.6%	39.5%
Cc1cc(C)[c]([Hg][Cl])c(C)c1	98.5% (active)	98.7% (active)	98.7% (active)	96.2% (active)	98.7% (active)	97.8% (active)
CC1CCCCN1CCCN=C(N)N[N+](=O)[O-] (configuration not stated)	9.2%	-3.35%	19.2%	18.1%	18.1%	-0.8%
N.N.N.N.N.N#Cc1nn[n-]n1.[Cl-].[Co+3]	4.95%	9.25%	16.8%	24.4%	12.3%	12.9%
NC(CCC(=O)NC(CSc1ccc([N+](=O)[O-])cc1[N+](=O)[O-])C(=O)NCC(=O)O)C(=O)O (configuration not stated)	0.05%	-4.75%	12.2%	8.7%	3.2%	-11.1%
CN(C)CC1C(O)C2CCN1CC2 (configuration not stated)	3.95%	9.3%	-3.1%	-5.3%	-5.5%	-1.85%
O=C(O)Cc1ccc2c(c1)OCO2	20.9%	-0.35%	28.1%	12.2%	-11.3%	23.6%
Oc1ccc(O)c(Br)c1	18.8%	5.9%	28.1%	-21.3%	-4.85%	29.4%
